# Reference: the supplement of paper PMC6555819
# What was measured:
# Test in all cases: PBM binding z-score (relative to random genomic background probes); higher = stronger binding; sequences stand for … in GC…GCGATTGACAGCGTAGAATGAAGG
# [1] = test system: PPARg:RXRa DBDmut IVT, anti-RXR (DBD mutation: RXRa K156A/R161A, NR concentration 270 nM, RXRa partner concentration 90 nM)
# Summary of the method: (§1)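 Custom Agilent 4×180K protein-binding microarrays carried double-stranded probes. Their 34-nt variable regions held direct-repeat seeds, single-nucleotide variants, half-site ablations and random human genomic background sequences. Arrays were incubated 1 h with ligand-free nuclear receptor dimers in PBS pH 7.4, 2% milk, 0.02% Triton X-100, 1 mM DTT, 0.2 mg/mL BSA and 0.4 mg/ml salmon testes DNA. Antibodies against each partner (one per run) detected binding, and scanned fluorescence was regression-normalized. Binding z-scores use random background probes as reference.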
# [2] = test system: PPARg:RXRa IVT, anti-PPARg (NR concentration 270 nM, RXRa partner concentration 90 nM)
# Summary of the method: as §1
# [3] = test system: PPARg DBDmut:RXRa IVT, anti-PPARg (DBD mutation: PPARg1 K132A/R137A, NR concentration 270 nM, RXRa partner concentration 90 nM)
# Summary of the method: as §1
# [4] = test system: PPARg DBDmut IVT, anti-PPARg (DBD mutation: PPARg1 K132A/R137A, NR concentration 270 nM)
# Summary of the method: as §1
# [5] = test system: PPARg homodimer (NR concentration 180 nM)
# Summary of the method: as §1
# [6] = test system: PXR:RXRa (NR concentration 270 nM, RXRa partner concentration 90 nM)
# Summary of the method: as §1
# [7] = test system: PXR homodimer (NR concentration 270 nM)
# Summary of the method: as §1
# [8] = test system: RARa:RXR (NR concentration 270 nM, RXRa partner concentration 90 nM)
# Summary of the method: as §1
# [9] = test system: RARa homodimer (NR concentration 270 nM)
# Summary of the method: as §1
# [10] = test system: RARb:RXRa (NR concentration 270 nM, RXRa partner concentration 90 nM)
# Summary of the method: as §1
Sequence,PBM binding z-score [1],PBM binding z-score [2],PBM binding z-score [3],PBM binding z-score [4],PBM binding z-score [5],PBM binding z-score [6],PBM binding z-score [7],PBM binding z-score [8],PBM binding z-score [9],PBM binding z-score [10]
TATACAGGGTGAAAGGCCAGAGTACGAATGTCGA,1.07,3.51,1.71,0.732,1.24,0.643,0.178,1.31,0.323,1.68
TTACCAAGGTGAAGGTAGTTGATCCCTCTGTAGA,2.05,2.3,-0.207,-0.0185,0.00789,0.456,-0.74,0.351,-0.156,1.35
ATCTCTAGGTAAAGTTCCGTGAAAGATCGATAGA,2.64,1.76,0.867,0.679,0.653,0.0557,0.396,0.388,1.19,0.403
CGAACTAGTTCATTGACAGGACAGTGAATAGTAA,0.941,0.504,0.647,0.333,0.0581,1.09,0.739,0.372,0.437,1.25
CCTAGCAGGCCAATCTGGGTCACTCCAGGCTTGA,4.25,4.76,-0.633,-1.01,0.639,0.543,-0.635,0.754,-0.716,1.48
CCTTACGGGTCACGAGGTTATAGCTCGACGAGCG,3.64,5.56,3.54,1.04,3.72,4.94,-0.0531,6.5,1.15,4.36
TGAATGAGGTTATCAGATCAGGGAACGTTGCAAA,1.59,2.2,0.55,-0.0543,1.69,0.942,-0.255,1.45,-0.892,1.44
GCGACTCGGGCAAAGCAGGTTACCATAAGGTTGG,0.437,0.613,-1.22,-1.92,-0.783,-0.339,-0.681,0.418,-0.821,0.403
TCATATAGGTAAACAGGAGAAAGTCCGTAAGTTA,4.08,2.77,0.715,0.615,0.67,0.188,0.377,0.0372,0.767,0.292
TCATATAGGTAAATGCTAGGTGCAAGTCCGATCT,3.77,1.96,1.24,0.918,0.912,0.511,0.449,0.897,0.586,0.263
TCCCGGAGGACACGAAGGTCAGAGCTTTCCAGAG,0.961,0.734,-0.541,-1.41,1.3,1.73,0.166,1.95,-0.433,3.44
GCTTGTAGATCAAGGTTAAGAACGACTAAGCTAA,1.08,1.15,0.637,-0.445,0.356,0.364,-0.0676,0.827,0.211,0.716
GCTTGTAGATCAAGGCTAAGAAAGACTAAGCTAA,0.902,-0.107,-0.0292,-0.466,-1.05,-0.743,-0.42,-0.679,-0.656,-0.482
CGAACTAGGTCAAAACAGGACAGTGAAGGATGAT,7.83,8.1,3.19,2.56,2.39,2.05,-0.00978,2.02,0.444,3.33
ACCGAAAGGTCGACGAGGTGAGTATACACCGTTT,1.08,2.03,0.47,0.38,1.27,2.93,0.279,3.29,0.4,4.19
TCTTGTAGATCAATAGAGGTTAAGATAGTGCGCT,1.55,0.959,0.251,0.77,0.455,2.26,-0.0224,2.09,0.236,0.832
GCTATTAGTTGAAAGGGCGACCGAATGATTCTCG,0.652,-0.0504,-0.223,-0.65,0.251,-0.1,-0.523,0.097,-0.0879,0.699
CCTTACGGGTCACGAGGGTATAGCACGACGAGCG,3.29,5.07,0.569,0.0491,2.12,4.23,-0.0662,4.88,0.889,4.44
CCTAGTTGCTCAGGAGGTCACACACCGGATATGA,0.887,2.47,0.559,1.01,3.26,4.39,1.59,4.49,2.6,3.64
CTCCCAAGGTGAACAAGGTCGTTGATTACTATTC,1.99,2.07,-0.441,-0.154,0.903,2.42,1.92,2.14,-0.0783,2.03
CCTAATTGGTCAAGGTCACACACGCTATAGGTAC,2.69,3.49,1.13,1.42,3.47,4.32,1.9,4.28,2.79,4.22
TCTTGTAGATCAATAGAGGTTAGGAAAGTGCGCT,2,0.75,0.694,0.358,0.823,2.06,0.156,1.41,0.518,0.535
GCGACTGGGGCATCGGCAGGTTACCATAACTTAA,3.7,3.26,-0.659,-0.662,0.364,0.0639,-0.275,0.387,-0.205,0.954
ATCTCTAGGAAAAGTTCAGTGAAAGATCGATAGA,-0.273,0.00412,1.12,0.44,0.701,1.43,1.46,0.476,1.52,2.17
